ELG1 DNA repair – inhibitors of ELG1-dependent DNA repair in HEK293T cells | HEK293T ELG1-luciferase reporter, luminescence, 16 h; DNA damage induced by 5-fluorouridine | Potency, µM (series often up to 46.1 µM), inactives show top-dose activity change, negative = inhibition, actives largely listed as inhibitors | 330,000 compounds, 2.3% hits; note: potency is the fitted concentration of half-maximal effect; nearly all actives have a fitted effect of over 55% in size
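DMSO vehicle served as the neutral condition. Each well held 2,000 cells given 5-fluorouridine plus compound; after 16 hr at 37 °C/5% CO2, ONE-Glo was added and luciferase measured 30 min later.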
HT1080-NT tox – kills 2HG-producing HT-1080-NT fibrosarcoma cells. Potency, µM (series often up to 46.1 µM), for inactives: at the highest dose activity, negative = less viability, hits mostly cytotoxic. 360,000 compounds, 1.6% hits. HT-1080-NT fibrosarcoma viability, CellTiter-Glo ATP luminescence, 48 h;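 note: NT is the 2HG producing partner of a matched IDH1 knockdown line; potency is the fitted concentration of half-maximal effect; 0% = DMSO-treated cells and -100% = media-only wells without cells; nearly all actives have a fitted effect of over 55% in size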
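Toxicity toward the 2HG-producing NT line was scored as %Activity, normalised to DMSO and no-cell wells, from CellTiter-Glo luminescence after 48 hours' treatment.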
TDP1 cell noCPT – qHTS for Inhibitors of human tyrosyl-DNA phosphodiesterase 1 (TDP1): qHTS in cells in absence of CPT | 420,000 compounds, 15% hits | DT40 Tdp1-/- hTDP1 cells, no CPT, ATP luminescence, 48 h | Potency, µM (doses to about 46.2 µM), inactives show top-dose activity change, negative = growth inhibition, hits mostly inhibitors; note: potency is the fitted concentration of half-maximal effect; nearly all actives have a fitted effect of over 55% in size
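Compound effects on proliferation are scored in DT40 Tdp1-/-;hTDP1 cells in the absence of CPT. ATP levels (CellTiter-Glo luminescence) are recorded after a ≥48 hr, 37 °C incubation.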
DT40 TDP1 CPT – growth inhibition of DT40 Tdp1-/-;hTDP1 cells with camptothecin (screen for TDP1 inhibitors); Potency, µM (series often up to 46.2 µM), for inactives: at the top dose activity change, negative = growth inhibition, usual class: inhibitors; chicken DT40 Tdp1-/-;hTDP1 cells + 20 nM CPT, ATP luminescence, 48 h; 420,000 compounds, 12% hits; AID 686979; note: potency is the fitted concentration of half-maximal effect; nearly all actives have a fitted effect of over 55% in size
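Chicken DT40 Tdp1-/- cells stably complemented with human TDP1 were seeded at 400 cells/well in medium containing 20 nM camptothecin, exposed to pin-transferred compounds, and grown at 37 °C for at least 48 hr. Viability was read as ATP luminescence.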
HT1080 IDH1KD tx – HT-1080 IDH1 knockdown cell toxicity (counter line) | HT-1080 IDH1 knockdown viability, ATP luminescence, 48 h | Potency, µM (doses to about 46.1 µM), for the others: at the highest dose activity, negative = toxicity, most hits filed as cytotoxic | 360,000 compounds, 2% hits;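 note: potency is the fitted concentration of half-maximal effect; 0% = DMSO wells and -100% = cell-free medium wells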
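Knockdown cells (IDH1KD HT-1080) received compounds 2 h after plating at 750 cells/well and were kept 48 h at 37 °C in 5% FBS RPMI. A CellTiter-Glo luminescence read gave % activity for curve fitting.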
IL-1B inflam inh – inhibitors of inflammasome signaling (IL-1 beta secretion) | activity change, % at 57.5 µM | AID 743279 | 360,000 compounds, 4.7% hits | THP-1 LPS/ATP IL-1B secretion, AlphaLISA, 16 h; active compounds read low; in the data active = activity change below about -50%; inconclusive = mostly about -30% to -49%
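Secreted IL-1B measured by AlphaLISA bead assay after 16 h compound exposure of THP-1 cells; compounds (final up to 57.5 uM) added 1 h before LPS (250 ng/mL) and ATP (1.25 mM) stimulation; lower signal means less secretion.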
* hit, by the source's call; ? = inconclusive; . = no result given; ! = a repeat was not active. An excerpt weighted towards active compounds, which were near 19% of everything screened. Unless noted, calls come from the whole dose curve; as a rule, active = well fitted curve in the direction sought with a large enough effect; inconclusive = small, poorly fitted or top-dose-only effect, or another doubt; inactive = no such curve, though single readings can be large; an effect the other way counts as inactive or inconclusive. Unless noted, % is set by controls: 0 for no effect and ±100 for the full control effect.

SMILES | ELG1 DNA repair | HT1080-NT tox | TDP1 cell noCPT | DT40 TDP1 CPT | HT1080 IDH1KD tx | IL-1B inflam inh
Cc1c(C(=O)NC2CCCc3ccccc32)cccc1[N+](=O)[O-] (centres undefined) | -1% | -1% | 13µM* | ? | -5% | 11
CCOC(=O)c1c(C)c(C(=O)Nc2cc(F)ccc2F)c(C)n1C | -30% | -28% | 10µM* | 18µM* | ? | 0
O=C1/C(=C/c2ccccc2)CCc2ccc(Cl)nc21 | . | ? | 4.6µM* | 2.6µM* | 18µM* | -105*
CCc1ccc(-c2nn(CC(=O)NC3CCCCC3)c3c2cnc2ccc(OC)cc23)cc1 | . | . | 5.8µM* | 5.8µM* | . | .
CCCN(C)C1CN(Cc2cn(Cc3ccccc3)nn2)S(=O)(=O)C1 (centres undefined) | . | -2% | -13% | -2% | 6% | 9
Cc1ccc(C(C)C)c(OCCNC(=O)c2cncc(Br)c2)c1 | ? | -4% | ? | ? | -22% | -8
COc1cccc(C(=O)NC(C)c2cccc3ccccc23)c1OC (centres undefined) | 1% | -23% | ? | -29% | -17% | -65*
COc1cc(C(=O)NNC(=S)NC(=O)c2ccc3c(c2)OCO3)cc(OC)c1OC | ? | ? | ? | 21µM* | ? | 104
Cc1ccc2nc(-c3cccnc3)c(Nc3ccc(C(C)C)cc3)n2c1 | . | . | -5% | -25% | . | .
O=C(NCCN1CCOCC1)C(=O)NCC1OCCN1S(=O)(=O)c1ccccc1 (centres undefined) | -7% | 13% | 3% | 3% | 7% | 30
COc1cc(C(=O)OCC(=O)N2CCN(S(=O)(=O)c3ccc(C)cc3C)CC2)c([N+](=O)[O-])cc1OC | . | -6% | 21µM* | ? | -4% | 0
Cc1ncc(CO)c(/C=N/NC(=O)c2cc3c(s2)CCCC3)c1O | 3.3µM* | ? | 7.3µM* | 5.8µM* | 2.6µM* | 90
COc1ccc2c(=O)c(-c3ccccc3)coc2c1 | ? | 1% | ? | ? | 0% | -7
OCCOCCN1CCN(C2=Nc3ccccc3Sc3ccccc32)CC1 | ? | -6% | 19µM*! | 24µM*! | -18% | -15
CC(C)CCNC(=O)CCCCn1c(=O)[nH]c2ccsc2c1=O | 4% | 0% | -5% | -20% | 1% | 11
CCC(C)NC(=O)c1c(-c2ccccc2)c(-c2ccccc2)nn(C)c1=O (centres undefined) | . | . | -4% | -7% | . | .
CCOCc1cn(CC(=O)c2ccc([N+](=O)[O-])cc2)c(C)nc1=N | -19% | -6% | ? | 23µM* | ? | 21
CSc1oc(-c2ccc(F)cc2)nc1S(=O)(=O)c1ccc(F)cc1 | ? | 25% | 23µM* | 15µM* | -1% | 6
Cc1sc(N/N=C/c2cccnc2)nc1-c1ccccc1 | -4% | -15% | ? | -24% | ? | ?
COc1ccccc1N1CCN(c2ncc(C(=O)N3CCN(c4cccc(Cl)c4)CC3)c3ccccc23)CC1 | 5.2µM* | 15% | 2.6µM* | 2.6µM* | 10% | 12
CCC(C)NC(=O)C1CCC(CNS(=O)(=O)c2ccc(Cl)cc2)CC1 (centres undefined) | . | . | -4% | -27% | . | .
COc1ccc(-n2c(C)nc3cc(C(=O)NC4CCCC4)ccc32)cc1 | . | . | -2% | -27% | . | .
Cc1csc(=O)n1CCC(=O)N(C)Cc1c(F)cccc1Cl | -4% | 11% | 16µM* | ? | 1% | 11
Cc1ccc(Cn2cnc3ccccc32)cc1 | ? | -25% | 21µM* | 15µM* | ? | -54*
Brc1ccc(NC2=Nc3ccccc3CC2)cc1 | ? | 1% | 16µM* | ? | -9% | -8
SMILES | ELG1 DNA repair | HT1080-NT tox | TDP1 cell noCPT | DT40 TDP1 CPT | HT1080 IDH1KD tx | IL-1B inflam inh
CCCCc1ccc(N/C(N)=N/c2nc(C)cc(C)n2)cc1 | ? | 33µM* | 5.2µM* | ? | 21µM* | .
CCN1CCN(C(=O)c2ccc3c(c2)N(Cc2ccccc2)C(=O)c2ccccc2S3(=O)=O)CC1 | 22% | 18% | -24% | -8% | 7% | 39
CCNC(=S)N1CCN(Cc2ccc3c(c2)OCO3)CC1 | -5% | -5% | 12% | -11% | 2% | 15
CCCCNC(=O)c1ccc(NS(=O)(=O)c2ccc3[nH]c(=O)[nH]c3c2)cc1 | 2% | 3% | -13% | -19% | 6% | 15
CCOC(=O)c1ccc(N2CCN(c3cc(C)ccc3C)CC2)c(NC(=O)Nc2ccc(Cl)cc2)c1 | . | . | 4.6µM* | 4.6µM* | . | .
COCCN(Cc1ccccc1)C(=O)c1cccc(S(=O)(=O)N2CCCc3ccccc32)c1 | 16% | -20% | 9.2µM* | 13µM* | -28% | 25
Cc1cccc(C)c1OCc1nnc(SCC(=O)Nc2nccs2)n1-c1ccccc1 | . | ? | 5.8µM* | ? | ? | 6
Cc1nn(-c2ccccc2)c(Cl)c1/C=C(\C#N)C(=O)NC(C)C | ? | -16% | ? | 1% | -11% | -102*
Cn1c(SCC(=O)NNC(=O)c2ccccc2Br)nnc1C(F)(F)F | 23% | -4% | -1% | -5% | -1% | -8
COc1cc2c(C(=O)N(C)c3cccc(C(F)(F)F)c3)cn(CC(C)C)c(=O)c2cc1OC | . | . | 18µM* | 13µM* | . | .
COc1ccc(S(=O)(=O)NCc2ccccn2)cc1NC(=O)c1ccccc1 | -12% | 8.2µM* | 4.1µM* | 4.6µM* | 13µM* | 33
O=C(Cn1nc(-c2ccccc2)ccc1=O)Nc1ccc(N2CCN(C(=O)c3cccs3)CC2)cc1 | -8% | -7% | ? | ? | -11% | -57*
Cc1ccc(CN2CCC(CNS(=O)(=O)c3ccc(-c4ccc(=O)[nH]n4)s3)CC2)cc1 | ? | -22% | ? | ? | -13% | ?
Clc1ccc(OCCCn2ccnc2)c(Br)c1 | ? | 0% | ? | ? | 11% | 0
CCOc1ccc(C(=O)Cn2c(=O)n3nc(CCn4nc(C)cc4C)nc3c3cc(OC)c(OC)cc32)cc1 | . | . | -2% | 14% | . | .

Screens as filed in PubChem BioAssay.
